HTT aggregate = inhibitors of mutant huntingtin aggregate formation in PC12 cells. PC12 HttQ103-GFP aggregates, Acumen cytometry, 40 h. Potency, µM (series often up to 46.1 µM), without a hit: top-dose activity change, negative = inhibition, actives largely listed as inhibitors. 1.1% of 220,000 active; active = well fitted curve in the direction sought with a large enough effect; inconclusive = small, poorly fitted or top-dose-only effect, or another doubt; inactive = no such curve, though single readings can be large; an effect the other way counts as inactive or inconclusive; also: % is scaled to controls: 0 for no effect and ±100 for the full control effect; nearly all actives have a fitted effect of over 60% in size
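Aggregate formation scored by laser-scanning cytometer (488 excitation, 500–530 emission) in lysed PC12 cells expressing Q103-GFP after 100 nM tebufenozide induction; library tested in dose series, with ATPLite reagent added in the multiplex.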
KDM4E inh = inhibitors of human JMJD2E histone demethylase | B2RXH2 | JMJD2E catalytic domain, FDH-coupled NADH fluorescence (FDH is formaldehyde dehydrogenase) | Potency, µM (doses to about 57.1 µM), inactives show at the highest dose activity change, negative = inhibition, actives largely listed as inhibitors | 1.6% of 230,000 active | AID 2147;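 also: 0% = wells with enzyme and -100% = buffer wells without enzyme; nearly all actives have a fitted effect of over 50% in size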
Target sequence (B2RXH2 1-337 limits assumed): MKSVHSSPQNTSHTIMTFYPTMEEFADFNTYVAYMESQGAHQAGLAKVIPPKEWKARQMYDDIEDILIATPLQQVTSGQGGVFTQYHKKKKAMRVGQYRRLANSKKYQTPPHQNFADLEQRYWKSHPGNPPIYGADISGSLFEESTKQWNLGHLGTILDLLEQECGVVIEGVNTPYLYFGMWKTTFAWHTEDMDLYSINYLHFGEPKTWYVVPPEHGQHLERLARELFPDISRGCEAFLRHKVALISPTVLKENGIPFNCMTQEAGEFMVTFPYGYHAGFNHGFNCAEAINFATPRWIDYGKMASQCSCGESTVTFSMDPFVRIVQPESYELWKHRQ
HTT cytoprotect = cytoprotection in Huntington HTT-Q103 PC12 cell model | Potency, µM (top dose mostly 56.4 µM), without a hit: cytoprotection (ATP increase), hits mostly activators | 0.14% of 230,000 active | PC12 HTT-Q103 induced, cytoprotection, ATP luminescence, 40 h; active = well fitted curve in the direction sought with a large enough effect; inconclusive = small, poorly fitted or top-dose-only effect, or another doubt; inactive = no such curve, though single readings can be large; an effect the other way counts as inactive or inconclusive; also: % of control where 0% means no effect; nearly all actives have a fitted effect of over 45% in size
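Readout: ATPlite luminescence (ATP level). Model: stable PC12, inducible Htt exon1 Q103-GFP. Inducer: tebufenozide, 100 nM final. Compounds: dose series. No G418 in medium.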
ALDH1A1 block = blocks purified human ALDH1A1 activity; P00352; Purified ALDH1A1, NADH fluorescence, propionaldehyde substrate; Potency, µM (top dose mostly 75.3 µM), inactives show at the top dose activity, negative = inhibition, actives largely listed as inhibitors; 7.3% of 220,000 active;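 also: plate controls were no enzyme wells and a reference inhibitor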
LMNA splice mod = LMNA splicing modulation. Potency, µM (titrated, usually from 46.1 µM), for the others: at the highest dose ratio change, negative = inhibition, most hits filed as inhibitors. 0.01% of 200,000 active. HeLa LMNA splicing GFP/RFP minigene ratio, 48 h. AID 1487; active = well fitted inhibition curve with a large enough effect in the signal ratio, with a control signal flat, not every such curve was filed as active; inconclusive = small, poorly fitted or top-dose-only effect, or effect the other way, or a change in a side signal; the % refers to the signal ratio; also: % is scaled to controls: 0 for no effect and ±100 for the full control effect
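S3 HeLa stable clones carrying a lamin A-EGFP splicing minigene plus DsRed2 were seeded at 600 cells/well in Opti-MEM with 2% FBS, pin-dosed and incubated 48 h at 37°C. Acumen cytometry (488 nm) gave the GFP/RFP total-intensity ratio.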
HPGD inh = blocks human HPGD enzyme activity. P15428. purified HPGD, NADH fluorescence kinetic, PGE2 substrate. Potency, µM, for inactives: at the highest dose activity change, negative = inhibition, actives largely listed as inhibitors. 4.3% of 150,000 active. AID 894; also: % is scaled to controls: 0 for no effect and ±100 for the full control effect
Target sequence (P15428 whole entry, looked up): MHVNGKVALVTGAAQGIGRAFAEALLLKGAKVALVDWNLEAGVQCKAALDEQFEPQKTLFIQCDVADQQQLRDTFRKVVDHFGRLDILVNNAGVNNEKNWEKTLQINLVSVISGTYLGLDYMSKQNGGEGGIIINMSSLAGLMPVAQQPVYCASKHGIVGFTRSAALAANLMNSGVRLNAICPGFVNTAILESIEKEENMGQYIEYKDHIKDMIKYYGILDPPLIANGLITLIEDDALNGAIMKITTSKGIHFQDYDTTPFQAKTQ
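20 nM HPGD preincubated 15 min at room temperature with compound in 50 mM Tris-HCl pH 8, 0.01% Tween 20. Started with 1 mM NAD+ and 30 uM prostaglandin E2; NADH fluorescence (360/450 nm) read 5 times over 30-s intervals, last minus first.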
Active calls of the source: *; ? = inconclusive; / = not tested or not shown; [ ] = dose if it differs, or a comment. This is a sample that favours compounds with a hit; in the whole collection about 9.2% have one here. Unless noted, calls follow the shape of the dose curve; as a rule, active = well fitted inhibition curve with a large enough effect (not every such curve was filed as active); inconclusive = small, poorly fitted or top-dose-only effect, or another doubt; inactive = no such curve, though single readings can be large or run the other way. Potency is read from the fitted curve at half-maximal effect.

SMILES	HTT aggregate	KDM4E inh	HTT cytoprotect	ALDH1A1 block	LMNA splice mod	HPGD inh
Cc1cc2oc(=O)cc(CN3CCN(Cc4ccc5c(c4)OCO5)CC3)c2cc1C	-8%	-5%	31%[10 µM]	-20%	-4%	-19%
CC(=O)OC1c2ccccc2C(=O)N1Cc1ccccc1Cl (configuration not stated)	-15%	-5%	-4%	?	-7%	18µM*
COc1cc(/C=C2\SC(N)=NC2=O)ccc1OCC(=O)Nc1ccc(C)cc1	19%	-9%	-4%[10 µM]	7%	?	4.5µM*
Cc1cc(NC(=O)/C=C\C(=O)O)c([N+](=O)[O-])cc1C	-16%[9.22 µM]	-2%	-17%[10 µM]	/	/	/
Nc1c(-c2ccccc2)cnn1-c1cccc(C(F)(F)F)c1	-13%	-3%	-8%[10 µM]	-7%	-17%	10µM*
Cc1cc(C)cc(NC(=O)NCC(O)COc2ccc([N+](=O)[O-])cc2)c1 (configuration not stated)	8%[9.22 µM]	-4%	8%[10 µM]	/	/	/
O=c1c(-c2ccc(F)cc2)[n+]([O-])c2ccccc2n1OCc1ccccn1	25%[9.22 µM]	?	-13%	2%	/	/
CCOc1cc(CNC(=O)c2ccc3c(c2)N(C)C(=O)C2CCCCN32)ccc1OC (configuration not stated)	/	/	/	/	-27%[46 µM]	/
CC12C=C(/C=C/CCc3ccco3)C(C)(C1)C(CCc1ccco1)CC2=O (configuration not stated)	/	/	1%[10 µM]	4µM*	/	/
CCOC(=O)c1c(N)sc(C)c1-c1ccccc1	/	/	-91%	?	/	25µM*
Cc1cc(C(=O)CSc2nnc(-c3ccccc3)n2Cc2ccc3c(c2)OCO3)c(C)n1C	10%	1%	-23%[0.074 µM]	-2%	6%	-10%
CCOC(=O)c1c(-n2cnnn2)sc2c1CCCC2	2%[9.22 µM]	?	14%[10 µM]	/	/	/
CC(C)(C)CC(=O)Nc1cc(S(=O)(=O)N2CCOCC2)ccc1N1CCCC1	-3%[9.22 µM]	-10%	-5%[10 µM]	/	/	/
Oc1ccc(Nc2nc(N3CCCC3)c3ccccc3n2)cc1	-23%	4%	-99%[10 µM]	-1%	?	-16%
COc1ccc(O)c(/C=N/c2sc(C)c(C)c2C#N)c1	28%	-21%	-20%	10µM*	-3%	25µM*
Cn1c(=O)oc2cc(S(=O)(=O)NCc3ccc(C(=O)O)cc3)ccc21	-7%[9.22 µM]	5%	-6%[10 µM]	/	/	/
COC(=O)c1ccc2nc(NC(=O)C3CCCCC3)sc2c1	-2%[9.22 µM]	-20%	13%[10 µM]	25µM*	?	/
CCCc1nc2c(=O)n(C)c(=O)nc-2n(C)n1	6.3µM*	?	-172%	3%	/	/
COc1ccc(O)c(/C=N/NC(=S)Nc2cccnc2)c1	13µM*	?	-148%	?	25%[46 µM]	/
Fc1ccc(NC(=S)NCCc2ccccc2)c(F)c1F	-9%	-2%	2%	?	-11%	25µM*
Cc1ccc(S(=O)(=O)Oc2ccc(/C=C(/NC(=O)c3ccccc3)C(=O)NCCCC(=O)O)cc2)cc1	0%[9.22 µM]	-8%	1%[10 µM]	2.8µM*	/	/
CC(C)C1OC2c3cccc4cccc(c34)C2N1c1ccccc1 (configuration not stated)	-11%	?	9%[10 µM]	25µM*	-11%	-7%
Cc1ccc(-n2ncc3c(NCCCc4ccccc4)ncnc32)cc1	/	/	/	/	0%[46 µM]	/
Cc1ccccc1CSCC(=O)NC1CCCC1	-6%	-5%	-13%	8%	2%	18µM*
CCOC(=O)CCSc1nc(C)c2cc(C)ccc2n1	3%	?	-8%	4%	1%	20µM*
SMILES	HTT aggregate	KDM4E inh	HTT cytoprotect	ALDH1A1 block	LMNA splice mod	HPGD inh
CCOC(=O)N1CCC(NC(=O)c2ccc(CS(=O)(=O)c3ccccc3C)o2)CC1	-20%	-2%	-29%	11µM*	-18%	-18%
CO[C@@H]1COC(=O)C/C=C\[C@H](C)COC(=O)[C@H](Cc2ccccc2)NC(=O)C/C=C\[C@H]1C	/	/	7%[10 µM]	-6%[13.5 µM]	/	/
CCOc1ccccc1OCCCOc1ccc([N+](=O)[O-])cc1Cl	-13%	-14%	-38%	?	?	-6%
Cc1ccc(C2=NN3C(C2)c2ccccc2OC32C(=O)Nc3ccccc32)cc1 (configuration not stated)	17%	?	-32%	?	?	-24%
CN1CCN(C(=O)c2ccc(C(C)(C)C)cc2)CC1	-1%	4%	0%	-8%	-4%	11µM*
O=C(Cn1cnc2ccccc21)N/N=C/c1ccccc1[N+](=O)[O-]	-14%	4%	15%[10 µM]	?	-8%	-18%
Cc1ccc2nc(N3CCC(C(=O)N4CCN(c5cccc(Cl)c5)CC4)CC3)[nH]c2c1	/	/	/	/	-22%[46 µM]	/
COc1ccc(OCc2nn3c(Cn4cnc5ccccc54)nnc3s2)cc1	25µM*	-6%	-31%	22µM*	?	14µM*
CC(=O)C1=C(C)NC(SCC(N)=O)=C(C#N)C1c1cccnc1 (configuration not stated)	-14%	-16%	-6%	?	5%	-6%
O=c1c2cnn(-c3ccccc3)c2nc(-c2cccs2)n1-c1ccc(Br)cc1	2%	?	-1%	-6%	5%[0.0737 µM]	-5%
CCCCOc1cccc(C(=O)NNC(=S)NC2CCCCC2)c1	?	-6%	15%[10 µM]	-15%	?	-11%
CN(C)/C=N/c1sc2c(c1C#N)CCC2	1%	?	-18%[10 µM]	10µM*	5%	25µM*
Cc1cc(=O)oc(C)c1C(=O)OCC(=O)c1ccc2ccccc2c1	-50%	?	-6%	?	0%	?
c1ccc(CN=C2NN=C(c3ccccc3)CS2)cc1	-4%	-10%	4%[10 µM]	22µM*	1%[46 µM]	/
CC(=O)N/N=C/c1cc(C(C)(C)C)cc(/C=N/NC(C)=O)c1O	10%[9.22 µM]	22µM*	?	52%	?	/
O=C(O)c1ccc(Cl)c(S(=O)(=O)Nc2ccccc2)c1	/	/	/	8%	/	-2%
COc1ccccc1-c1noc(CCC(=O)Nc2ccccc2Cl)n1	-5%	-24%	10%[10 µM]	28µM*	-15%	25µM*
O=C(/C=C/c1ccc(OC(F)F)cc1)OCC(=O)N1CCN(C(=O)c2ccco2)CC1	-4%	-5%	7%[10 µM]	18µM*	-8%	-6%
